Results filed as inconclusive are left out. Calls of active or inactive are those of the source. How the source made its calls, unless noted: active means hit-call score of the fitted dose curve at least 0.9, where 1 is the maximum; inactive means score below 0.9.

By AC50 is commonly meant the midpoint of the concentration-response curve, whichever way the signal moves.

A short description of assay [1]: ATG_PBREM_CIS: Attagene CIS-FACTORIAL HepG2 Assay for human Phenobarbital-responsive Enhancer Module (PBREM) (AID 2282955). As to conditions: HepG2 PBREM cis-reporter, Attagene multiplexed transcription; actives raise or lower the signal. Put shortly: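 Cells were transfected with cis-element reporter units and treated for 24 h, after which RNA was extracted and reporter transcripts measured by RT-PCR and capillary electrophoresis.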

Assay [2] concerns the target Paired box protein Pax-6 (Homo sapiens) (UniProt P26367). Kind of assay: ATG_Pax6_CIS: Attagene CIS-FACTORIAL HepG2 Assay for human Paired Box 6 (PAX6) (AID 2282956). As to conditions: HepG2 CIS-FACTORIAL PAX6 reporter transcription, RNA readout; actives raise or lower the signal. Put shortly:
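DMSO-referenced bidirectional fits of reporter mRNA fluorescence; HepG2 with transient cis-promoter MRTUs, 24 h post-dose, RT-PCR plus capillary electrophoresis detection.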

Assay [3] can be described thus: ATG_PXRE_CIS: Attagene CIS-FACTORIAL HepG2 Assay for human Pregnane X Receptor Element (PXRE) (AID 2282957). As to conditions: HepG2 Attagene CIS-FACTORIAL PXRE reporter, mRNA; actives raise or lower the signal. An outline of the steps:
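After a 24 h chemical incubation, total RNA from transfected HepG2 cells was reverse-transcribed and reporter cDNA amplified, FAM-labeled, HpaI-digested and sized by capillary electrophoresis. DMSO served as baseline for bidirectional curve fitting.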

Assay [4] can be described thus: ATG_PPRE_CIS: Attagene CIS-FACTORIAL HepG2 Assay for human Peroxisome Proliferator-activated Response Element (PPRE) (AID 2282958). As to conditions: HepG2 PPRE cis-element reporter, Attagene transcription factor profiling; actives raise or lower the signal. Put shortly:
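In this cell-based multiplex, a PPRE cis element drives a reporter sequence in transiently transfected HepG2 cells. Following 24 h treatment, labeled cDNA amplicons are sized and quantified by capillary electrophoresis, with DMSO defining baseline.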

Assay [5] in a line: ATG_RORE_CIS: Attagene CIS-FACTORIAL HepG2 Assay for human RAR-related Orphan Receptor Element (RORE) (AID 2282959). As to conditions: HepG2 Attagene cis-factorial RORE reporter, mRNA; actives raise or lower the signal. An outline of the steps:
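Endogenous factor activity at a cis response element is read as reporter transcript levels in HepG2 cells, 24 h post-dose. Transcripts are quantified by RT-PCR with capillary electrophoresis, and data fitted in both directions against DMSO.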

Assay [6] in a line: ATG_Sox_CIS: Attagene CIS-FACTORIAL HepG2 Assay for human SRY-box transcription factor (SOX) (AID 2282960). As to conditions: HepG2 Attagene cis-factorial SOX reporter, mRNA; actives raise or lower the signal. An outline of the steps: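 Measures mRNA induction of a SOX1-associated reporter in HepG2 after 24 h dosing. Fluorescently labelled RT-PCR fragments are separated by capillary electrophoresis, and gain or loss relative to DMSO control is fitted.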

Assay [7] addresses Transcription factor Sp1 (Homo sapiens) (UniProt P08047). Description: ATG_Sp1_CIS: Attagene CIS-FACTORIAL HepG2 Assay for human Specificity Protein 1 (Sp1) (AID 2282961). As to conditions: HepG2 Sp1 cis-reporter transcription, actives raise or lower the signal. Put shortly:
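Cells: HepG2, transiently transfected with cis-regulated multiplexed reporters. Exposure: 24 h. Detection: reporter transcripts amplified, fluorescently labeled, restriction-digested and sized by capillary electrophoresis. Analysis: bidirectional fit relative to DMSO.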

Assay [8] is described as follows: ATG_SREBP_CIS: Attagene CIS-FACTORIAL HepG2 Assay for human Sterol Regulatory Element Binding (SREBP) (AID 2282962). As to conditions: HepG2 Attagene cis-factorial SREBP reporter, mRNA; actives raise or lower the signal. An outline of the steps:
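In this cis-format assay, HepG2 liver cells express reporters controlled by promoter elements responsive to native transcription factors. Exposure lasts 24 h; reporter mRNA fluorescence from capillary electrophoresis gives the signal, fitted bidirectionally against DMSO.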

For assay [9], the target named is Signal transducer and activator of transcription 3 (Homo sapiens) (UniProt P40763). Description: ATG_STAT3_CIS: Attagene CIS-FACTORIAL HepG2 Assay for human Signal Transducer and Activator of Transcription 3 (STAT3) (AID 2282963). As to conditions: HepG2, Attagene cis-factorial STAT3 reporter transcription; actives raise or lower the signal. Put shortly:
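Readout: fluorescent reporter mRNA fragments resolved by capillary electrophoresis. Setup: HepG2 transfected with MRTUs reporting endogenous transcription-factor activity, dosed 24 h. Gain or loss of signal fitted bidirectionally against DMSO control.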

The nature of assay [10]: ATG_TA_CIS: Attagene CIS-FACTORIAL HepG2 Assay for human TA Basal Promoter (AID 2282964). As to conditions: HepG2 Attagene CIS-factorial TA basal promoter reporter; actives raise or lower the signal. An outline of the steps: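 Read-out: fluorescent reporter-transcript fragments resolved by capillary electrophoresis after RT-PCR and HpaI digestion. Source: HepG2 cells carrying transiently transfected multi-reporter cis constructs, treated 24 h. Endpoint fitted bidirectionally relative to DMSO.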

The nature of assay [11]: ATG_TCF_b_cat_CIS: Attagene CIS-FACTORIAL HepG2 Assay for human T-Cell-Factor with beta-catenin (TCF/b-cat) (AID 2282965). As to conditions: HepG2 TCF/beta-catenin cis-reporter transcription, actives raise or lower the signal. An outline of the steps: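 HepG2, transient MRTU transfection, cis-element-driven reporters (endogenous TFs). 24 h compound exposure. Readout: reporter mRNA by RT-PCR + 6-FAM primer extension, HpaI digest, capillary electrophoresis. Gain/loss fit vs DMSO baseline.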

Assay [12] is described as follows: ATG_TAL_CIS: Attagene CIS-FACTORIAL HepG2 Assay for human TAL Basal Promoter (AID 2282966).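 Further: background control endpoint measuring basal TAL promoter reporter mRNA not a specific factor.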 As to conditions: HepG2 Attagene cis-factorial TAL promoter reporter; actives raise or lower the signal. An outline of the steps:
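Basal-promoter background-control endpoint from a multiplexed HepG2 reporter panel. Cells were exposed 24 h, then reporter mRNA was read by RT-PCR/CE fluorescence and fitted in both directions relative to DMSO.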

The target in assay [13] is Nuclear receptor subfamily 1 group I member 3 (Homo sapiens) (UniProt Q14994). Description: ATG_CAR_TRANS: Attagene TRANS-FACTORIAL HepG2 Assay for human Constitutive Androstane Receptor (CAR) (AID 2282969; active means hit-call score of the fitted dose curve at least 0.9, where 1 is the maximum;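 further: activators raise reporter mRNA above DMSO so AC50 marks induction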). As to conditions: HepG2 Attagene TRANS-FACTORIAL CAR reporter. An outline of the steps: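 Transiently transfected HepG2, multiplex TRANS reporters (CAR-Gal4 chimera driving GAL4-UAS reporter). 24 h dosing. Readout: reporter transcript by RT-PCR + capillary electrophoresis, fluorescence intensity; positive direction vs DMSO.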
Sequence of Nuclear receptor subfamily 1 group I member 3 (Homo sapiens) (Q14994 whole entry, looked up, the tested form may be a part): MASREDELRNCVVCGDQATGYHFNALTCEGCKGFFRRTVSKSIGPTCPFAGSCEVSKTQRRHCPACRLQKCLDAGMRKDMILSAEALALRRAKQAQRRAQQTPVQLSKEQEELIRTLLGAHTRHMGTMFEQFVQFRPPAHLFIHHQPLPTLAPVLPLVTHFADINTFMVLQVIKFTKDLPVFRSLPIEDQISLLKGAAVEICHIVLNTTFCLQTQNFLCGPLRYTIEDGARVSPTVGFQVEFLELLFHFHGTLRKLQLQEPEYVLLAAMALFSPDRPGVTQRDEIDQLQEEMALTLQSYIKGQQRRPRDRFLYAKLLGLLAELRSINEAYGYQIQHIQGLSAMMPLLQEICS

Assay [14] deals with Estrogen receptor (Homo sapiens) (UniProt P03372). Description: ATG_ERa_TRANS: Attagene TRANS-FACTORIAL HepG2 Assay for human Estrogen Receptor alpha (ERa) (AID 2282970; active means hit-call score of the fitted dose curve at least 0.9, where 1 is the maximum). As to conditions: HepG2 Attagene TRANS ERa GAL4 reporter, mRNA. Put shortly:
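Gal4-fusion ERa transactivation, measured as reporter transcript level in transiently transfected HepG2 cells. Exposure 24 h; RT-PCR plus capillary electrophoresis with fluorescence detection.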

The target in assay [15] is X-box-binding protein 1 (Homo sapiens) (UniProt P17861). Description: ATG_Xbp1_CIS: Attagene CIS-FACTORIAL HepG2 Assay for human X-box Binding Protein 1 (XBP1) (AID 2282972). As to conditions: HepG2 XBP1 cis-element reporter, Attagene multiplex; actives raise or lower the signal. Put shortly:
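Changes in reporter transcript abundance, read by RT-PCR and capillary electrophoresis, reflect endogenous transcription factor activity. Transfected HepG2 cells received compound for 24 hours; DMSO defined baseline for bidirectional analysis.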

A short description of assay [16]: ATG_M_19_TRANS: Attagene TRANS-FACTORIAL HepG2 Assay for M19 Transcription Factor (Internal Marker) (AID 2282974; active means hit-call score of the fitted dose curve at least 0.9, where 1 is the maximum). As to conditions: HepG2 Attagene TRANS-FACTORIAL M19 internal marker reporter. Put shortly: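 Reporter mRNA induction was measured in transfected HepG2 cells 24 h after dosing. Endpoint fitted upward relative to DMSO and serves as a background control within the multiplexed TRANS panel.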

Assay [17] can be described thus: ATG_TGFb_CIS: Attagene CIS-FACTORIAL HepG2 Assay for human Transforming Growth Factor (TGF) (AID 2282967). As to conditions: HepG2 Attagene CIS TGFb reporter, mRNA transcription; actives raise or lower the signal. An outline of the steps:
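Transient MRTU transfection of HepG2 (FuGene 6). Dose 24 h. TriZol RNA, oligo(dT) RT, PCR, 6-FAM primer extension, HpaI cut, CE. Bidirectional fit, DMSO = baseline.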

The nature of assay [18]: ATG_VDRE_CIS: Attagene CIS-FACTORIAL HepG2 Assay for human Vitamin D Receptor Element (VDRE) (AID 2282968). As to conditions: HepG2 VDRE cis-reporter transcription, actives raise or lower the signal. An outline of the steps:
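Transient MRTU transfection of HepG2, 24 h compound exposure. Readout: reporter transcripts via RT-PCR and capillary electrophoresis, fluorescence. Bidirectional fit vs DMSO.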

Assay [19] in a line: ATG_GAL4_TRANS: Attagene TRANS-FACTORIAL HepG2 Assay for GAL4 (Internal Marker) (AID 2282976; active means hit-call score of the fitted dose curve at least 0.9, where 1 is the maximum). As to conditions: HepG2 Attagene TRANS GAL4 internal marker reporter. Put shortly: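 Background-control readout: GAL4-UAS reporter transcript in transiently transfected HepG2 cells after 24 h compound exposure. Measured by RT-PCR, 6-FAM primer extension, HpaI digest and capillary electrophoresis; gain-of-signal fit versus DMSO.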

Sequence of Signal transducer and activator of transcription 3 (Homo sapiens) (P40763 whole entry, looked up, the tested form may be a part): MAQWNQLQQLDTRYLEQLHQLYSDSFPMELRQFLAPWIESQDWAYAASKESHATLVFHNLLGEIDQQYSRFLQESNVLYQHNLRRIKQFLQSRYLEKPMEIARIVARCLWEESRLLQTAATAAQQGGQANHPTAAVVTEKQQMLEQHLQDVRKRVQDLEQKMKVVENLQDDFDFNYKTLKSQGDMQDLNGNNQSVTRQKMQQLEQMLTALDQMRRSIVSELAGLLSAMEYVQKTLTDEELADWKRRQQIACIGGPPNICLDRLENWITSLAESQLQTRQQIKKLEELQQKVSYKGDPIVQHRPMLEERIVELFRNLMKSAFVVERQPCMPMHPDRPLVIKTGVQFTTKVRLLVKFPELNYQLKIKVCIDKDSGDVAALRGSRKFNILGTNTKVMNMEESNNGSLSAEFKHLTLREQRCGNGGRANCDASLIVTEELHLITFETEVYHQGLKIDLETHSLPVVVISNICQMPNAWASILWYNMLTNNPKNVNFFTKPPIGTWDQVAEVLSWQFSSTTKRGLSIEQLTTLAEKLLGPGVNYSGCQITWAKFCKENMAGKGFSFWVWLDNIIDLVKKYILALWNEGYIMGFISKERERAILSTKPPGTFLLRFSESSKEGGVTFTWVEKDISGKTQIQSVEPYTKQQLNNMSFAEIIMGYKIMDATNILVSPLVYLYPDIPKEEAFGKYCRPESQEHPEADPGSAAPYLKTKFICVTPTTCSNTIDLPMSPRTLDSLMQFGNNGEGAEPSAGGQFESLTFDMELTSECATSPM
Sequence of Paired box protein Pax-6 (Homo sapiens) (P26367 whole entry, looked up): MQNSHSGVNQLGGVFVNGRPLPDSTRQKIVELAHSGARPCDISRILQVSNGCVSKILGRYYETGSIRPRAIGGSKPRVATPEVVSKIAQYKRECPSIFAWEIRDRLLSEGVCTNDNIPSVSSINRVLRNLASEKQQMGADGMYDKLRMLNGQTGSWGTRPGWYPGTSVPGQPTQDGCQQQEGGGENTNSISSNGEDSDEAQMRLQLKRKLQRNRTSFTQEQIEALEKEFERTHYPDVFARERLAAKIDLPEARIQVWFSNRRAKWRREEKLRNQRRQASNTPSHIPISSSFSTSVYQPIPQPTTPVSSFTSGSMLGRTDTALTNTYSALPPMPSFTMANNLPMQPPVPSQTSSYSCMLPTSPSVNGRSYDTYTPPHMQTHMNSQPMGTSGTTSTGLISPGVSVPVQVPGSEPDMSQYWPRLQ
Sequence of Transcription factor Sp1 (Homo sapiens) (P08047 whole entry, looked up): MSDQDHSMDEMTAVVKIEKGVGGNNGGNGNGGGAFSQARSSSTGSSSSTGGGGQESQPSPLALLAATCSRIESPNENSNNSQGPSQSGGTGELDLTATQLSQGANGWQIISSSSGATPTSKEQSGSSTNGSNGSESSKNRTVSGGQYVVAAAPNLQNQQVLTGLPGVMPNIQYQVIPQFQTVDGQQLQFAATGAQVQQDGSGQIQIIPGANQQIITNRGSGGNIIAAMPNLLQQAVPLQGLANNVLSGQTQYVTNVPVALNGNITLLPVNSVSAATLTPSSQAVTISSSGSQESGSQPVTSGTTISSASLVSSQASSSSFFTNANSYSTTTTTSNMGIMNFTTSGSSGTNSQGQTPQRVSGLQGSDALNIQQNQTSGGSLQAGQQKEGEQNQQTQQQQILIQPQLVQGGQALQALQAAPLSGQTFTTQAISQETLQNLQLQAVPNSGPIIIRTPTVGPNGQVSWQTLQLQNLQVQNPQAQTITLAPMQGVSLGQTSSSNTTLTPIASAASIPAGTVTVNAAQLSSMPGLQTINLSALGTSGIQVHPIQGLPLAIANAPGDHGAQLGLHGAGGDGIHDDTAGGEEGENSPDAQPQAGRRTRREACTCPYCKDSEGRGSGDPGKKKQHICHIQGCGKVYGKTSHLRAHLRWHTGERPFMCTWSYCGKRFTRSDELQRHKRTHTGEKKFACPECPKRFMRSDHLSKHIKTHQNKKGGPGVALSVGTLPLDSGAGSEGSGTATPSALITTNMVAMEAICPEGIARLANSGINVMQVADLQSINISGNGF
Sequence of Estrogen receptor (Homo sapiens) (P03372 whole entry, looked up, the tested form may be a part): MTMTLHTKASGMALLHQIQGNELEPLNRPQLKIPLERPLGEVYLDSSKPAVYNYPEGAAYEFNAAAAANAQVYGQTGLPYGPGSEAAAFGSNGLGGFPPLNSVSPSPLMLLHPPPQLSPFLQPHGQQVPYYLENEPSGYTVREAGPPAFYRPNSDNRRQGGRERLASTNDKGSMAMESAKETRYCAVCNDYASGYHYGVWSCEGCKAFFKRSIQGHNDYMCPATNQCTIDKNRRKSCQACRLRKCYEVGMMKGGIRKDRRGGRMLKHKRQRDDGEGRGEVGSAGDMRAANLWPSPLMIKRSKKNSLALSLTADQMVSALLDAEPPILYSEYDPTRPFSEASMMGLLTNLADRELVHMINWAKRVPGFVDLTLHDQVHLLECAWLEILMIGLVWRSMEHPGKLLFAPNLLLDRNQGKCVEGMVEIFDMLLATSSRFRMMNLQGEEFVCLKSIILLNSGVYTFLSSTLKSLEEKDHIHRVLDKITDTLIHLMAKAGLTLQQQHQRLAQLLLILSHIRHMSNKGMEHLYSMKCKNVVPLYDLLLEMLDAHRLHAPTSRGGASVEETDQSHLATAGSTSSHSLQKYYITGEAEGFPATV
Sequence of X-box-binding protein 1 (Homo sapiens) (P17861 whole entry, looked up): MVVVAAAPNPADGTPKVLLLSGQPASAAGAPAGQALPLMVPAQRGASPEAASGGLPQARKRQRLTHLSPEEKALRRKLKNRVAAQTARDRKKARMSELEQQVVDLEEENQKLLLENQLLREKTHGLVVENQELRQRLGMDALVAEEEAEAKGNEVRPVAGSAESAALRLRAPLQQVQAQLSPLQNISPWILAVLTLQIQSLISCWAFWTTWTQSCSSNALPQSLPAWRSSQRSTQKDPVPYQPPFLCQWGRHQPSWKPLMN

Regarding `Nc1nc(N)nc(-c2ccccc2)n1`, the result in [1], in assay [2], in assay [3], in [4], in [5] and in [6] was inactive. Moreover, the result in assay [7], in [8], in [9], in assay [10], in assay [11] and in assay [12] was inactive. The compound was called inactive in assay [13], in assay [14], in [15] and in assay [16].
As for `CC/C=C\CCOC(=O)c1ccccc1O`, the result in assay [1], in [2], in [3], in assay [4], in assay [5] and in [6] was inactive. The compound was called inactive in assay [7], in [8], in assay [10], in [11], in assay [12] and in assay [17]. The compound was called inactive in [18], in assay [13], in [14], in assay [15], in assay [16] and in assay [19].
For `N#Cc1ccc(C2CCCc3cncn32)cc1` (stereo unspecified), the outcome in assay [1], in [2], in assay [4], in [5], in assay [6] and in assay [7] was inactive. For the same compound, the call in [8], in [9], in [10], in [11], in assay [12] and in assay [17] was inactive. For the same compound, the result in [15], in assay [16] and in [19] was inactive. Moreover, the AC50 in assay [3] is 23.9 µM (active); in assay [14], 25.8 µM (active).
Take `COc1ccc(C(=O)c2ccccc2)c(O)c1`: the AC50 was 85.9 µM (active) in [1]; 149 µM (active) in assay [2]; 26.7 µM (active) in assay [3]; 121 µM (active) in [4]; 100 µM (active) in assay [5]; 121 µM (active) in [10]. The results for the AC50 in [17] and in assay [14] were 156 µM (active) and 6.43 µM (active), respectively. For the same compound, the call in [6], in assay [7], in [8], in assay [9], in [11] and in assay [12] was inactive. In addition, the outcome in assay [16] and in assay [19] was inactive.
On to `C=CC(C)(CCC=C(C)C)OC(=O)C=Cc1ccccc1` (stereo unspecified), for which the outcome in assay [1], in assay [2], in [4], in [5], in assay [6] and in [7] was inactive. Further, the outcome in assay [8], in assay [9], in assay [10], in assay [11], in assay [12] and in [17] was inactive. In assay [15], the outcome was inactive. Further, the AC50 in [3] was 1.82 µM (active); in assay [14], 7.3 µM (active).
Regarding `Nc1ncnc2nc[nH]c12`, the result in [1], in [2], in assay [3], in assay [4], in assay [5] and in assay [6] was inactive. Moreover, the outcome in assay [7], in assay [8], in assay [9], in assay [10], in assay [11] and in [12] was inactive. Moreover, the outcome in assay [18], in [15], in [16] and in [19] was inactive.
In the case of `Cn1ccnc1`, the outcome in assay [1], in [2], in assay [3], in assay [4], in assay [5] and in assay [6] was inactive. Further, the compound was classed as inactive in [7], in [8], in assay [9], in assay [10], in [11] and in assay [12]. The compound was classed as inactive in assay [18], in assay [13], in assay [15] and in assay [16].
Turning to `Oc1ccccc1Cc1ccccc1O`, the result in assay [1], in assay [4], in assay [5], in [6], in [7] and in assay [9] was inactive. The call in [10], in assay [12], in assay [17], in [16] and in assay [19] was inactive. In addition, the AC50 is 100 µM (active) in assay [2]; 26.3 µM (active) in [3]; 64.5 µM (active) in assay [8]; 37.9 µM (active) in assay [11]; 18.1 µM (active) in [14]; 144 µM (active) in assay [15].

For the origin of these results see PubChem BioAssay (EPA / NIEHS).
